Laboratory results taken from the supplement of paper PMC13380429.

Tested on: Vero E6 infected with SARS-CoV-2
Test: inhibition of SARS-CoV-2 cytopathic effect; higher = more antiviral protection, active = above 15
Details: 48 h

Measured: inhibition of SARS-CoV-2 cytopathic effect

Cn1ncnc1COc1nn2c(-c3cc(F)ccc3F)nnc2cc1C(C)(C)C
inactive: 1 nM 3.33% | 8.33 nM 3.4% | 100 nM 3.15% | 833.33 nM 1.53% | 10000 nM 0.81%

CCCn1c(=O)c2[nH]cnc2n(-c2ccc(Cl)cc2)c1=O [arofylline]
inactive: 1 nM -3.55% | 8.33 nM -1.13% | 100 nM 0.16% | 833.33 nM -6.97% | 10000 nM -3.81%

Cc1ccc(-c2ncc[nH]2)cc1NC(=O)c1ccc(OCc2ccccn2)cc1
inactive: 1 nM -1.02% | 8.33 nM -0.95% | 100 nM -2.09% | 833.33 nM -4.18% | 10000 nM -4.54%

COc1ccc2[nH]c(C(=O)c3ccccc3)cc2c1
inactive: 1 nM 0.63% | 8.33 nM 1.49% | 100 nM 0.36% | 833.33 nM 0.6% | 10000 nM 0.07%

N.N.[Cl][Pt][Cl] [cisplatin]
inactive: 1 nM 1.16% | 8.33 nM 0.86% | 100 nM 0.61% | 833.33 nM 3.21% | 10000 nM 1.76%

CC(C)CCNc1ncccc1C(=O)N1CCN(Cc2ccccc2)CC1
inactive: 1 nM 0.16% | 8.33 nM 0.21% | 100 nM 1.38% | 833.33 nM 0.33% | 10000 nM -0.35%

CNNCc1ccc(C(=O)NC(C)C)cc1 [procarbazine]
inactive: 1 nM -1.55% | 8.33 nM 4.48% | 100 nM -0.09% | 833.33 nM 2.14% | 10000 nM 0.27%

O=[N+]([O-])c1cc2nc(O)c(O)nc2cc1[N+](=O)[O-]
inactive: 1 nM -4.28% | 8.33 nM -0.96% | 100 nM -0.81% | 833.33 nM -1.99% | 10000 nM 0.49%

O=C1N=C2SCCN2C(=O)C1Cc1ccc(Cl)cc1 (stereo not given) [nuclomedone]
inactive: 1 nM -1.33% | 8.33 nM -3.69% | 100 nM 0.26% | 833.33 nM 0.58% | 10000 nM -2.17%

Cc1ncc(-c2csc(N=C(N)N)n2)[nH]1 [zaltidine]
inactive: 1 nM 2.21% | 8.33 nM -0.85% | 100 nM -3.06% | 833.33 nM -1.56% | 10000 nM -0.54%

COc1cc(C2Oc3cc([C@H]4Oc5cc(O)cc(O)c5C(=O)[C@@H]4O)ccc3OC2CO)ccc1O (stereo not given in full) [silibinin]
inactive: 1 nM -0.88% | 8.33 nM -0.77% | 100 nM 0.27% | 833.33 nM -1.29% | 10000 nM 1.72%

COc1cc2c(cc1OC)-c1c(C)c3ccc(OC)c(OC)c3c[n+]1CC2 [dehydrocorydaline]
inactive: 1 nM -0.53% | 8.33 nM 0.34% | 100 nM -1% | 833.33 nM -1.37% | 10000 nM 0.05%

CN1[C@@H]2CC[C@H]1C[C@@H](OC(=O)[C@H](CO)c1ccccc1)C2 [hyoscyamine]
inactive: 1 nM 1.06% | 8.33 nM -0.12% | 100 nM 0.93% | 833.33 nM -0.12% | 10000 nM -0.51%

COc1ccc2[nH]c([S+]([O-])Cc3ncc(C)c(OC)c3C)nc2n1 (stereo not given) [tenatoprazole]
inactive: 1 nM -9.92% | 8.33 nM -12.8% | 100 nM -7.87% | 833.33 nM -11.3% | 10000 nM 2.26%

O=C(c1ccc(OCCCc2c[nH]cn2)cc1)C1CC1 [ciproxifan]
inactive: 1 nM -1.13% | 8.33 nM -1.91% | 100 nM -1.12% | 833.33 nM 9.43% | 10000 nM 10.2%
